Source: PubChem
GDH-TPI counter: GDH-TPI coupled enzyme inhibition counter-screen; AID 588335; GDH-TPI coupled enzyme counterscreen, NADH absorbance; inhibition, % at 4.8 µM; 1.2% of 360,000 active; in the data active means inhibition above about 30%;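 further: 0% = DMSO wells and 100% = wells lacking the enzyme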
Mtb FBA inh: Mtb fructose-bisphosphate aldolase inhibition. P9WQA3. purified M. tuberculosis FBA, fluorescence read-out. inhibition, % at 1 µM. 2.3% of 360,000 active. AID 588726; in the data active means inhibition above about 27%;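 further: 0% = vehicle and 100% = reference inhibitor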
Target sequence (P9WQA3 whole entry, looked up): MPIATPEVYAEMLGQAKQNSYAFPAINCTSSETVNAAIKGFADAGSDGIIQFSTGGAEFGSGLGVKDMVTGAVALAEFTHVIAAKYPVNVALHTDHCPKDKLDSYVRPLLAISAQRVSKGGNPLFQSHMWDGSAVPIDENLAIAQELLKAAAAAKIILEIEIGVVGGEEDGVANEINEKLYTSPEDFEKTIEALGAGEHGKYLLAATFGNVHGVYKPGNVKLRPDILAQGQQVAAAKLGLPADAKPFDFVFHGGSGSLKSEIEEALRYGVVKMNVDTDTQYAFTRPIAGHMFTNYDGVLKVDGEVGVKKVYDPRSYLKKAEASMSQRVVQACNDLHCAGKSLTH
RecA splice inh: blocks M. tuberculosis RecA intein splicing | P9WHJ3 | cell-free RecA intein splicing, fluorescence | 0.75% of 290,000 active | inhibition, % (no concentration beside the values); in the data active means inhibition above about 30%; inconclusive means no clear call, values can overlap the other calls;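 further: 0% = vehicle wells and 100% = reference inhibitor control wells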
UGM FP inh: inhibitors of M. tuberculosis UDP-galactopyranose mutase | P9WIQ1 | purified UGM, fluorescence polarization probe displacement | inhibition, % at 10 µM | 0.06% of 320,000 active | AID 504406; in the data active means inhibition above about 10%, passing the limit was not always enough; inconclusive means no clear call, values can overlap the other calls
Rv3671c protease: inhibitors of M. tuberculosis serine protease Rv3671c; P9WHR9; inhibition, % at 5.96 µM; 0.048% of 320,000 active; AID 2606; in the data active means inhibition above about 38%;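 further: extracellular domain of Rv3671c used as enzyme; 0% = enzyme with DMSO and 100% = no enzyme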
Mtb bLac sens: beta-lactam sensitization of Mtb H37Rv. M. tuberculosis H37Rv growth with meropenem, percent inhibition. inhibition, % at 25 µM. 0.27% of 330,000 active. AID 434955; call rule not given here;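 further: growth measured after seven days incubation then overnight dye step; 0% = bacteria only wells and 100% = bacteria with antibiotic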
Active calls of the source: *; i = inactive; ? = inconclusive; · = no result shown; + = active, no number. Compounds with a hit are over-represented: about 4% of the library has one in this group of screens.

SMILES | GDH-TPI counter | Mtb FBA inh | RecA splice inh | UGM FP inh | Rv3671c protease | Mtb bLac sens
COCCNC(=O)C1CCCN(S(=O)(=O)c2c(C)noc2/C=C/c2cccs2)C1 (stereo unspecified) | 22 | 3 | -3 | 0 | 5 | -4
COc1ccc(N(CC(=O)Nc2ccccc2OC)S(=O)(=O)c2ccc(NC(C)=O)cc2)cc1 | 31* | 2 | 1 | 2 | -20 | 7
COc1ccc(Cc2ccccc2C(=O)O)cc1 | -3 | 1 | · | · | · | ·
Nc1ccc2ccc3cccc[n+]3c2c1 | 10 | -5 | i | 63* | -16 | 0
COc1ccc(/C=N/N=C/c2ccc(OC)c(OC)c2)cc1OC | 9 | 0 | 0 | 4 | 1 | 4
O=C(c1ccccc1)[C@@H]1[C@@H](C(=O)c2ccc(F)cc2)[C@@]2(C(=O)Nc3ccccc32)[C@H]2c3ccccc3C=CN12 | 6 | -2 | 31* | 0 | -42 | 56
COc1ccc(C=NNC(=O)c2cc(C)oc2C)cc1O | 31* | 1 | · | 0 | 7 | 2
Cc1c(C#N)c(=O)oc2ccc3ccccc3c12 | 6 | 115* | -268 | -1 | 1 | -4
CCN(C(=O)COC(=O)/C(C#N)=C/c1cc(C)n(CCOC)c1C)c1c(N)n(Cc2ccccc2)c(=O)[nH]c1=O | 37* | 5 | · | · | · | ·
O=C(COc1ccccc1Cl)NNC(=O)c1ccc2c(=O)n3c(nc2c1)CCC3 | 10 | 6 | · | 1 | -8 | -4
CCN(CC(=O)NCc1ccccc1Cl)CC(=O)Nc1c(F)cccc1F | 44* | 2 | 2 | 2 | -9 | -1
Cc1ccc2c(c1)N(CC(=O)NC1CCC(C)CC1)C(=O)c1cccnc1O2 (stereo unspecified) | 6 | -1 | 3 | 0 | 3 | ?
CC(=O)N(C)c1ccc(NC(=S)NC(=O)/C=C/c2ccco2)cc1 | 40* | -7 | 0 | 5 | -8 | 2
COc1ccc(OC)c(-n2c(O)c(C=Nc3c(C)n(C)n(-c4ccccc4)c3=O)c(=O)[nH]c2=S)c1 | 32* | -1 | -4 | 1 | -1 | 2
CCCCn1c(N)c(N(CCOC)C(=O)c2cc(C)oc2C)c(=O)[nH]c1=O | -2 | -2 | 2 | 0 | 2 | 0
COC(=O)C1C2CC(=O)C(C2)C1C(=O)OC (stereo unspecified) | 0 | 2 | · | · | · | ·
CC(C)(C)c1ccc(OCCC(=O)OCC(=O)Nc2ccc(N3CCOCC3)cc2)cc1 | 3 | -4 | -4 | -2 | 14 | -2
Cc1cccc(Nc2nc(N)nc(N)c2N=O)c1 | 31* | -1 | · | · | · | ·
O=C(NCC1CCCO1)c1ccc2c(c1)N(Cc1ccccc1)C(=O)CS2 (stereo unspecified) | 2 | -3 | 0 | 0 | -2 | 6
COc1ccc2c(Cl)c(C(=O)N/N=C/c3ccc4c(c3)OCO4)sc2c1 | 47* | 0 | -1 | -1 | -1 | 3
COc1ccc(NC(=O)C2(C)Cc3c(-c4cccc(C(N)=O)c4)ccnc3O2)cn1 (stereo unspecified) | -5 | -1 | · | · | · | ·
CN1C(=O)C2(Nc3ccccc3-c3nc4ccccc4n32)c2ccccc21 (stereo unspecified) | 12 | 2 | 3 | -1 | 1 | 29
COc1ccc(OCC(=O)NC(=O)c2ccccc2OC)c([N+](=O)[O-])c1 | 3 | 0 | -1 | 3 | 3 | -10
O=C(Nc1cccc(Cl)c1)c1csc([C@@H]2C[C@H](O)[C@@H](CO)O2)n1 | 14 | 4 | · | · | · | ·
CCc1nc2ccc(C(=O)NCc3ccc4c(c3)OCO4)cn2c1N(C)Cc1ccc(OC)cc1 | 15 | -1 | · | · | · | ·
SMILES | GDH-TPI counter | Mtb FBA inh | RecA splice inh | UGM FP inh | Rv3671c protease | Mtb bLac sens
CCCC(=O)c1cc2ccccc2oc1=O | 0 | 1 | 0 | 2 | -7 | 47
O=C(O)c1ccc(N/N=C/c2c(F)cccc2Cl)cc1 | 38* | -1 | -1 | -1 | 2 | 21
CN(C)CCOc1ccc(/C(=C(/CCCl)c2ccccc2)c2ccccc2)cc1 | 1 | 5 | 33* | · | -1 | 56
COc1cc2c(cc1OC)C(C)=NC1(CCCCC1)C2 | 15 | 186* | -10 | -1 | -2 | -11
OC[C@H]1O[C@@H](c2nc(-c3ccccc3Br)no2)[C@H](O)[C@@H](O)[C@H]1O | -4 | 0 | · | · | · | ·
Cc1ccc(CN2CCSc3ccc(C(=O)NCCCN4CCN(C)CC4)cc32)cc1 | 5 | 161* | -11 | -4 | 6 | 1
O=C1CC(C(=O)Nc2ccc(Br)cc2)C2(CCCC2)O1 (stereo unspecified) | · | · | 1 | 3 | 1 | -3
CCCOc1ccccc1/C=C1\SC(N2CCCCC2)=NC1=O | 15 | 2 | 0 | -1 | -4 | 12
Cn1nnnc1SCc1cn2cccnc2n1 | -6 | 122* | 1 | -1 | 1 | -12
COc1ccc(C(=O)N[C@H](C(=O)Nc2nc3c(s2)CCCC3)C(C)C)cc1 | -2 | + | 7 | 0 | 0 | 61
Cc1cccc(NS(=O)(=O)c2c(C(=O)N3CCOCC3)c(C)n(C)c2C)c1C | 11 | 5 | -1 | -2 | -2 | -2
CC(=O)Nc1nc(CC(C)C)cc(-c2ccccc2)c1C#N | 2 | 3 | 2 | 3 | 8 | -4
COc1ccc(N=c2oc3cc(O)ccc3cc2C(=O)NCC2CCCO2)cc1 (stereo unspecified) | 22 | 190* | -76 | 1 | 1 | 1
O=S(=O)(Nc1nc2ccccc2nc1NCC1CCCO1)c1cccs1 (stereo unspecified) | 27 | 5 | 0 | 0 | 0 | 4
Cc1cc(NC(=O)COC(=O)c2ccccc2NCCO)no1 | 21 | 127* | · | 0 | 4 | 0
Cc1cc(=O)oc2cc(OCC(=O)NCc3ccncc3)ccc12 | -3 | 18 | -1 | -1 | -2 | -19
Cn1c(=NC(=O)c2ccccc2[N+](=O)[O-])sc2cccc(F)c21 | 4 | 3 | -3 | 0 | -2 | -3
Cc1cccn2cc(-c3ccc(S(=O)(=O)N4CCOCC4)cc3)nc12 | 18 | 187* | 2 | 3 | 3 | -20
C/C(=N\Nc1ccccn1)c1ccc(Br)s1 | 38* | 0 | 8 | -1 | -6 | 56
O=C1CSC(=S)N1Cc1cccs1 | 0 | 0 | · | · | · | ·
Cc1nc2ccc([N+](=O)[O-])cc2c(=O)n1Cc1ccc(Cl)cc1 | 6 | 2 | 1 | 2 | 3 | 0
Cc1cc(-c2nc3cccnc3s2)ccc1NS(=O)(=O)c1cccs1 | 42* | + | -3 | 1 | 6 | -8
Cc1ccc(S(=O)(=O)Nc2nc(C)c(C(=O)NN)s2)cc1 | 30 | 6 | 2 | -1 | -5 | 1
